Assay results published in PubChem BioAssay (NCATS).
Where “and” joins values, the source holds several entries; their conditions need not be identical. Equal entries are not always repeated. Records with an inconclusive call do not appear. A call without a number means that no potency is given here. Unmarked numbers belong to inactive results. Calls of active or inactive are those of the source. Unless noted, calls come from the whole dose curve; as a rule, active = well fitted curve in the direction sought with a large enough effect; inconclusive = small, poorly fitted or top-dose-only effect, or another doubt; inactive = no such curve, though single readings can be large; an effect the other way counts as inactive or inconclusive.

Tests used:
[1] = target: Cellular tumor antigen p53 (Homo sapiens) (UniProt P04637); assay: Primary qHTS for small molecule compounds that upregulate eGFP-tagged delta133p53alpha (in N-terminal) cells. (AID 2060322); details: NCI-H358 eGFP-delta133p53alpha fluorescence, 24 h; activation: active compounds read high; note: nearly all actives have a fitted effect of over 75% in size; note: potency is the fitted concentration of half-maximal effect; for activation: series mostly up to about 56 µM
Cellular tumor antigen p53 (Homo sapiens), sequence (P04637 whole entry, looked up): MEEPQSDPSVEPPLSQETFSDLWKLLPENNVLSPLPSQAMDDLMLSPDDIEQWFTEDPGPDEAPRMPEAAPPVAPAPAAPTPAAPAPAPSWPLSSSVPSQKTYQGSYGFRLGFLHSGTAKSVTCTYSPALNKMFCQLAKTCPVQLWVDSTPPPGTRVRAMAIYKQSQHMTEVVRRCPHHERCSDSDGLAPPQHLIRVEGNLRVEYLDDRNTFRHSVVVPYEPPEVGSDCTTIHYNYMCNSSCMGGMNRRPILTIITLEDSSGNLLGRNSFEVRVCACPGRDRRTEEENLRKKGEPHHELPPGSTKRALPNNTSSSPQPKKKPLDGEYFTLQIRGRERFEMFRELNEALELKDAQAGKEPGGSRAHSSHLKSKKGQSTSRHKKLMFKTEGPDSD
How it was run: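 NCI-H358 cells pre-induced 24 h with 10 ng/ml doxycycline to express N-terminal eGFP-delta133p53alpha, then dosed 24 h at 37C without doxycycline; fixed, Hoechst-stained, GFP intensity by laser scanning cytometry, normalized to DMSO (0%) and 57.5 uM 5-azacytidine (100%).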

[2] = target: Aldehyde dehydrogenase, mitochondrial (Homo sapiens) (UniProt P05091); assay: qHTS for Inhibitors of the Aldehyde Dehydrogenase Family (ALDH2) Confirmatory screens (AID 2061303; active = well fitted inhibition curve with a large enough effect; title and protocol of this record describe different tests; note: nearly all actives have a fitted effect of over 45% in size; note: potency is the fitted concentration of half-maximal effect)
[3] = qHTS for Inhibitors of the Aldehyde Dehydrogenase Family (ALDH1A2, ALDH1A3, ALDH2, ALDH3A1) (AID 2061307); note: nearly all actives have a fitted effect of over 50% in size; for potency: test system not described further here; potency is the fitted concentration of half-maximal effect
[4] = target: Retinaldehyde dehydrogenase 3 (Homo sapiens) (UniProt P47895); assay: qHTS for Inhibitors of the Aldehyde Dehydrogenase Family (ALDH1A3) Primary screen (AID 2061315); note: potency is the fitted concentration of half-maximal effect
[5] = target: Aldehyde dehydrogenase 1A1 (Homo sapiens) (UniProt P00352); assay: qHTS for Inhibitors of the Aldehyde Dehydrogenase Family (ALDH1A1) Confirmatory screens (AID 2061316); note: nearly all actives have a fitted effect of over 65% in size; note: potency is the fitted concentration of half-maximal effect
[6] = target: Aldehyde dehydrogenase, mitochondrial (Homo sapiens) (UniProt P05091); assay: qHTS for Inhibitors of the Aldehyde Dehydrogenase Family (ALDH2) Primary screen (AID 2061308); note: nearly all actives have a fitted effect of over 55% in size
[7] = target: Retinaldehyde dehydrogenase 3 (Homo sapiens) (UniProt P47895); assay: qHTS for Inhibitors of the Aldehyde Dehydrogenase Family (ALDH1A3) Confirmatory screens (AID 2061311); note: nearly all actives have a fitted effect of over 60% in size; note: potency is the fitted concentration of half-maximal effect
[8] = target: Retinaldehyde dehydrogenase 3 (Homo sapiens) (UniProt P47895); assay: qHTS for Inhibitors of the Aldehyde Dehydrogenase Family (ALDH1A3) Validation screen (AID 2061312); note: nearly all actives have a fitted effect of over 45% in size; note: potency is the fitted concentration of half-maximal effect
[9] = target: Retinal dehydrogenase 2 (Homo sapiens) (UniProt O94788); assay: qHTS for Inhibitors of the Aldehyde Dehydrogenase Family (ALDH1A2) Confirmation screens (AID 2061314); note: nearly all actives have a fitted effect of over 65% in size; note: potency is the fitted concentration of half-maximal effect
[10] = BET inhibitor-based combinations targeting novel dependencies in MECOM-rearranged (r) AML: SET-2 cell line (AID 2202231); details: SET-2 AML cells viability, CellTiter-Glo luminescence, 48 h; viability: active compounds read low, concentration not given here; note: nearly all actives have a fitted effect of over 35% in size; note: potency is the fitted concentration of half-maximal effect
How it was run: (§1)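 Here, 11-point titrations of each agent were applied to 500 seeded cells and incubated 48 hr; CellTiter-Glo signal, scaled against DMSO and empty wells, was integrated as AUC, then Z-scored within the individual line.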

[11] = BET inhibitor-based combinations targeting novel dependencies in MECOM-rearranged (r) AML: OCI-AML3 cell line (AID 2202232); details: Potency: OCI-AML3 viability; note: nearly all actives have a fitted effect of over 35% in size; note: potency is the fitted concentration of half-maximal effect
How it was run: as §1

[12] = BET inhibitor-based combinations targeting novel dependencies in MECOM-rearranged (r) AML: MV-4-11 cell line (AID 2202233); note: nearly all actives have a fitted effect of over 45% in size; note: potency is the fitted concentration of half-maximal effect
How it was run: (§2)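 Normalized to DMSO and empty-well controls, the luminescence data from CellTiter-Glo after 48 hr drug exposure were fitted across 11 concentrations. Reported metrics are area under the dose-response curve and its Z-transformed form.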

[13] = BET inhibitor-based combinations targeting novel dependencies in MECOM-rearranged (r) AML: HNT-34 cell line (AID 2202234); note: potency is the fitted concentration of half-maximal effect; nearly all actives have a fitted effect of over 35% in size
How it was run: as §2

[14] = BET inhibitor-based combinations targeting novel dependencies in MECOM-rearranged (r) AML: UCSD-AML1 cell line (AID 2202235); note: nearly all actives have a fitted effect of over 40% in size; note: potency is the fitted concentration of half-maximal effect
How it was run: as §2

[15] = BET inhibitor-based combinations targeting novel dependencies in MECOM-rearranged (r) AML: AML-191 cell line (AID 2202236; note: potency is the fitted concentration of half-maximal effect; nearly all actives have a fitted effect of over 35% in size)
How it was run: as §1

[16] = BET inhibitor-based combinations targeting novel dependencies in MECOM-rearranged (r) AML: AML-194 cell line (AID 2202237; note: nearly all actives have a fitted effect of over 40% in size; note: potency is the fitted concentration of half-maximal effect)
How it was run: as §1

## CN(C)C(=O)Nc1cc(-c2ccccc2)ccc1N(C)C
[1]
  activation: -13.7%
[2]
  Potency: inactive
[3]
  Potency: inactive
[4]
  Potency: 28.2 µM (active)

## Fc1ccc(N2CCN(CCC3OCCc4ccccc43)CC2)cc1 (configuration not stated)
[1]
  activation: -6.21%
[2]
  Potency: inactive
[3]
  Potency: inactive
[5]
  Potency: inactive

## COC(=O)c1ccc(O[C@@H]2O[C@H](CO)[C@@H](O)[C@H](O)[C@H]2O)c(OC)c1
[1]
  activation: -13.4%
[2]
  Potency: inactive
[6]
  Potency: inactive
[7]
  Potency: 17.5 µM (active)

## O=C(Nc1ccccc1)N1CCN(Cc2ccc3ccccc3n2)CC1
[1]
  activation: 8.59%
[2]
  Potency: inactive
[6]
  Potency: inactive
[7]
  Potency: inactive
[8]
  Potency: inactive
[9]
  Potency: inactive
[4]
  Potency: inactive
[5]
  Potency: inactive

## Cc1cc2ncc(C(=O)NCC(C)(C)NCC(=O)N3CCC[C@H]3C#N)cn2n1
[1]
  activation: -6.33%
[2]
  Potency: inactive
[3]
  Potency: inactive
[7]
  Potency: inactive
[9]
  Potency: inactive

## O=C(C1CCCCC1)N(CCN1CCN(c2ccccc2O)CC1)c1ccccn1
[1]
  activation: -3.34%
[2]
  Potency: inactive
[3]
  Potency: inactive
[9]
  Potency: inactive
[5]
  Potency: 11.3 µM (active)

## CCCN1CCC=C(c2cc(-c3ccc(C)cc3)no2)C1
[1]
  activation: 2.86%
[2]
  Potency: inactive
[3]
  Potency: inactive
[8]
  Potency: 25.1 µM (active)
[4]
  Potency: inactive
[5]
  Potency: inactive

## COc1cc(/C=C/C(=O)OCC2OC(OC3(CO)OC(CO)C(O)C3O)C(O)C(O)C2O)ccc1O (configuration not stated)
[1]
  activation: 10.7%
[2]
  Potency: inactive
[3]
  Potency: inactive
[6]
  Potency: inactive
[5]
  Potency: inactive

## COc1cc(C(O)C2COC(c3ccc(OC4OC(CO)C(O)C(O)C4O)c(OC)c3)C2CO)ccc1O (configuration not stated)
[1]
  activation: -10.7%
[2]
  Potency: inactive
[3]
  Potency: inactive
[6]
  Potency: inactive
[5]
  Potency: inactive

## COc1ccc(-c2cc3onc(-c4ccncc4)c3c(=O)n2C)cc1
[1]
  activation: -6.68%
[2]
  Potency: inactive
[3]
  Potency: inactive
[4]
  Potency: inactive
[5]
  Potency: inactive

## CC(C)C[C@H](NC(=O)[C@@H](NC(=O)c1cccc(-c2ccccc2)n1)[C@@H](C)O)B(O)O
[1]
  Potency: 385 nM (active) and 16.9 µM (active)
[2]
  Potency: inactive
[3]
  Potency: inactive
[7]
  Potency: inactive
[8]
  Potency: 10 µM (active)
[9]
  Potency: inactive
[4]
  Potency: inactive
[5]
  Potency: inactive
[10]
  Potency: 0.0723 µM (active)
[11]
  Potency: 0.0407 µM (active)
[12]
  Potency: 0.0512 µM (active)
[13]
  Potency: 0.0645 µM (active)
[14]
  Potency: 0.0723 µM (active)
[15]
  Potency: 0.0811 µM (active)
[16]
  Potency: 0.091 µM (active)

## COc1ccc(CCO[C@@H]2CCCC[C@H]2N2CC[C@@H](O)C2)cc1OC
[1]
  activation: -0.477%
[2]
  Potency: inactive
[3]
  Potency: inactive
[7]
  Potency: inactive
[9]
  Potency: inactive
[4]
  Potency: inactive
[5]
  Potency: inactive

## Cn1cnc(-c2nccc3c(=O)[nH]c(OCCCC(F)(F)F)nc23)c1
[1]
  activation: -13.4%
[2]
  Potency: inactive
[3]
  Potency: inactive
[9]
  Potency: inactive
[4]
  Potency: inactive
[5]
  Potency: inactive

## CN(C)c1ccc2c(c1)OC(N)=C(C#N)C2c1cccc(C(F)(F)F)c1 (configuration not stated)
[1]
  Potency: 953 nM (active)
[2]
  Potency: inactive
[3]
  Potency: inactive
[5]
  Potency: inactive

## COc1ccc(NC(=O)c2ccc(-c3ccc(C(=N)N)cc3C)cc2)cc1N1CCN(C)CC1
[1]
  activation: 8.11%
[2]
  Potency: inactive
[3]
  Potency: inactive
[6]
  Potency: inactive
[5]
  Potency: 12.7 µM (active)

## COc1ccc2c(c1O)OC[C@H]1c3ccc(O)cc3O[C@@H]21
[1]
  activation: -14.5%
[2]
  Potency: inactive
[6]
  Potency: inactive
[7]
  Potency: 22.5 µM (active)

## CC(=O)Nc1sc2c(c1-c1nc3ccccc3s1)CNC2
[1]
  Potency: 26900 nM (active)
[2]
  Potency: 11.3 µM (active)
[3]
  Potency: 7.12 µM (active)
[4]
  Potency: inactive
[5]
  Potency: 6.34 µM (active)

## Cc1nnc(-c2sc(NC(=O)[C@H](C(C)C)n3c(=O)[nH]c4ccccc4c3=O)nc2C)o1
[1]
  activation: -7.64%
[2]
  Potency: inactive
[3]
  Potency: inactive
[7]
  Potency: inactive
[9]
  Potency: inactive
[4]
  Potency: inactive
[5]
  Potency: inactive

## O=C(O)c1cnn(-c2nc3cc(OC(F)(F)F)c(Cl)cc3[nH]2)c1
[1]
  activation: -9.67%
[2]
  Potency: inactive
[3]
  Potency: 13.5 µM (active)
[7]
  Potency: 3.18 µM (active)
[9]
  Potency: inactive
[4]
  Potency: 10 µM (active)
[5]
  Potency: inactive
[10]
  viability: 119%
[11]
  Potency: inactive
[12]
  Potency: inactive
[14]
  Potency: inactive
[16]
  Potency: inactive

## CCOC(=O)c1cccc(CNc2ccc(N(C)C(=O)Nc3ccccc3)cc2)c1
[1]
  activation: -12.9%
[2]
  Potency: inactive
[3]
  Potency: inactive
[7]
  Potency: inactive
[9]
  Potency: inactive
[5]
  Potency: inactive

## CN(C)c1ccc(C2O[C@@H](c3ccccc3)C[C@H](c3ccccc3)O2)cc1 (some centres not stated)
[1]
  activation: -3.34%
[2]
  Potency: 3.55 µM (active)
[3]
  Potency: 3.57 µM (active)
[7]
  Potency: 3.55 µM (active)
[8]
  Potency: 44.7 µM (active)
[9]
  Potency: 10 µM (active)
[5]
  Potency: 10 µM (active)

## CC(C)(C)Nc1nc(Nc2ccc(C(N)=O)cc2)cc(N)c1C#N
[1]
  activation: 11%
[2]
  Potency: 7.08 µM (active)
[6]
  Potency: inactive
[7]
  Potency: 15.8 µM (active)
[8]
  Potency: inactive
[9]
  Potency: 3.57 µM (active)
[4]
  Potency: inactive
[5]
  Potency: 14.2 µM (active)
